Among the test systems are HCT-15 colon; HT29 colon; SNB-75 CNS; SNB-19 CNS; U251 CNS; PC-3 prostate; SK-MEL-5 melanoma; UACC-62 melanoma; LOX IMVI melanoma; SK-MEL-28 melanoma; SK-MEL-2 melanoma; EKVX NSCLC; SN12C renal; UO-31 renal; TK-10 renal; ACHN renal; A498 renal; CCRF-CEM leukemia; MOLT-4 leukemia; SR leukemia.
Holding throughout (test): NCI-60 one-dose screen, 48 h (100 = growth as untreated, 0 = no growth, -100 = all killed)
Settings in all cases: 10 µM unless noted

Molecules are shown by their SMILES. The panel holds about 83,000 compounds, 20% with a hit somewhere; the sample as a whole holds those more often.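 For each line, cells grew in 96-well plates with the test compound present at a single concentration for 48 hours.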 Values without a mark were called inactive. Calls of active or inactive are those of the source. How the source made its calls: active means growth percent below 10; inactive means the rest.

Regarding `O=[N+]([O-])c1cccc(CN(Cc2cccc([N+](=O)[O-])c2O)c2ccccc2)c1O`, the growth in the assay with HCT-15 colon was 69.4%; with HT29 colon, 56.1%; in the assay on SNB-75 CNS it was 86.1%; in the assay with SNB-19 CNS, 92%; in the assay with U251 CNS, 85.4%; in the assay on PC-3 prostate, 71.1%. For the same molecule, the growth with SK-MEL-5 melanoma was 90.5%; with UACC-62 melanoma, 69.6%; in the assay on LOX IMVI melanoma it was 79.6%; with SK-MEL-28 melanoma it was 96.7%; in the assay with SK-MEL-2 melanoma, 84.7%; in the assay with EKVX NSCLC, 77.3%. The growth in the assay with SN12C renal is 80.6%; with UO-31 renal, 39.6%; in the assay on TK-10 renal it was 89.7%; in the assay on ACHN renal it was 74.6%; with A498 renal, 65.5%; in the assay on CCRF-CEM leukemia, 67.8%. In addition, the growth in the assay with MOLT-4 leukemia is 64.6%; in the assay on SR leukemia, 55.8%.

For the molecule `Cc1cc(C)c(NC(=O)c2sc3nc4c(cc3c2N)CCCCCC4)c(C)c1`, the growth in the assay on HCT-15 colon is 41.1%; in the assay on HT29 colon, 19%; in the assay with SNB-75 CNS it was 57.6%; in the assay with SNB-19 CNS, 49.1%; with U251 CNS it was 35.3%; with PC-3 prostate, 47.9%. Also, the growth in the assay with SK-MEL-5 melanoma was 57.1%; in the assay on UACC-62 melanoma, 34.5%; in the assay with LOX IMVI melanoma it was 58.7%; with SK-MEL-28 melanoma it was 75.2%; with SK-MEL-2 melanoma it was 34.6%; in the assay with EKVX NSCLC, 67.8%. Further, the growth in the assay on SN12C renal is 68.3%; in the assay on UO-31 renal it was 67.3%; in the assay on TK-10 renal it was 74.2%; with ACHN renal it was 72.4%; with A498 renal it was 19.9%; in the assay with CCRF-CEM leukemia, 32.8%. Moreover, the growth with MOLT-4 leukemia is 36.3%; in the assay on SR leukemia, 23.3%.

`Cc1c(C(=O)Nc2nc3ccccc3[nH]2)cnn1-c1ccccn1`: the growth in the assay on HCT-15 colon was 104%; in the assay with HT29 colon, 66%; with SNB-75 CNS, 104%; in the assay on SNB-19 CNS, 101%; in the assay with U251 CNS, 97.4%; in the assay on PC-3 prostate, 93.1%. For the same molecule, the growth in the assay on SK-MEL-5 melanoma is 99.9%; with UACC-62 melanoma it was 107%; in the assay with LOX IMVI melanoma it was 104%; with SK-MEL-28 melanoma, 112%; in the assay with SK-MEL-2 melanoma it was 105%; with EKVX NSCLC, 103%. Moreover, the growth in the assay with SN12C renal was 114%; with UO-31 renal, 104%; in the assay on TK-10 renal, 98.3%; in the assay with ACHN renal, 114%; in the assay on A498 renal it was 96.4%; in the assay on CCRF-CEM leukemia it was 90.8%. Moreover, the growth with MOLT-4 leukemia was 77.5%; with SR leukemia it was 83.8%.

Consider `CN1CCN(/C=C2\CC(C(=O)NCc3ccc(Cl)cc3Cl)NC2=O)CC1` (stereo not given), for which the growth was 108% in the assay on HCT-15 colon; 99% in the assay on HT29 colon; 106% in the assay on SNB-75 CNS; 100% in the assay with SNB-19 CNS; 100% in the assay with U251 CNS; 90.9% in the assay with PC-3 prostate. In addition, the growth in the assay on SK-MEL-5 melanoma was 95.8%; in the assay with UACC-62 melanoma, 96.6%; with LOX IMVI melanoma, 100%; in the assay on SK-MEL-28 melanoma, 110%; in the assay with SK-MEL-2 melanoma, 100%; in the assay with EKVX NSCLC it was 116%. The growth with SN12C renal is 106%; with UO-31 renal, 95%; with TK-10 renal it was 92.7%; with ACHN renal it was 110%; in the assay with A498 renal, 90.8%; in the assay with CCRF-CEM leukemia, 88%. Further, the growth was 95.2% in the assay with MOLT-4 leukemia and 90.3% in the assay on SR leukemia.

On to `N#Cc1c(-c2ccc(F)cc2)nc(N/N=C/c2c[nH]c3ccccc23)nc1N1CCOCC1`, for which the growth in the assay on HCT-15 colon was 8.42% (active); in the assay with HT29 colon, 18%; in the assay on SNB-75 CNS, 62.5%; with SNB-19 CNS it was 89.7%; in the assay with U251 CNS, 32.2%; in the assay with PC-3 prostate, 49.9%. The growth is 37.1% in the assay on SK-MEL-5 melanoma; 61.8% in the assay with UACC-62 melanoma; 20.6% in the assay with LOX IMVI melanoma; 4.29% (active) in the assay with SK-MEL-28 melanoma; 53.4% with SK-MEL-2 melanoma; 56.1% with EKVX NSCLC. Also, the growth in the assay on SN12C renal was 82.2%; in the assay on UO-31 renal, 34.5%; in the assay on TK-10 renal it was 89.9%; in the assay with ACHN renal, 43.4%; in the assay on A498 renal, 25.6%; with CCRF-CEM leukemia it was 40.5%. Also, the growth in the assay on MOLT-4 leukemia was 22%; with SR leukemia, 6.49% (active).

In the case of `O=c1[nH]nc(-c2ccc(Br)cc2)c2sc(NC(=S)Nc3ccc(Cl)cc3)nc12`, the growth is 103% in the assay on HCT-15 colon; 94.1% in the assay with HT29 colon; 95.7% in the assay with SNB-75 CNS; 103% in the assay on SNB-19 CNS; 108% with U251 CNS; 96.6% with PC-3 prostate. The growth is 99% in the assay on SK-MEL-5 melanoma; 89.5% with UACC-62 melanoma; 84.7% in the assay with LOX IMVI melanoma; 109% with SK-MEL-28 melanoma; 101% in the assay with SK-MEL-2 melanoma; 89.8% in the assay on EKVX NSCLC. For the same molecule, the growth in the assay on SN12C renal is 109%; in the assay with UO-31 renal, 89.2%; with TK-10 renal it was 123%; with ACHN renal, 102%; in the assay on A498 renal, 100%; with CCRF-CEM leukemia, 98.4%. The growth with MOLT-4 leukemia was 105%; in the assay on SR leukemia, 106%.

As to `C=C1C(=O)O[C@H]2[C@H]1CC/C(COC(=O)c1cccnc1N)=C\CC[C@@]1(C)O[C@@H]21`, the growth with HCT-15 colon is 0.999% (active); in the assay on HT29 colon, -10.4% (active); in the assay with SNB-75 CNS, 66%; in the assay on SNB-19 CNS, 25.7%; with U251 CNS, 28.8%; in the assay on PC-3 prostate, 24.8%. In addition, the growth in the assay with SK-MEL-5 melanoma is 15.3%; with UACC-62 melanoma, 33%; in the assay with LOX IMVI melanoma, 7.48% (active); with SK-MEL-28 melanoma it was 19.6%; in the assay with SK-MEL-2 melanoma it was 39.1%; in the assay on EKVX NSCLC, 34.1%. In addition, the growth with SN12C renal was 10.4%; with UO-31 renal, 13.3%; with TK-10 renal, -6.51% (active); in the assay with ACHN renal, -3.75% (active); in the assay with A498 renal it was 33.8%; in the assay with CCRF-CEM leukemia it was -3.91% (active). Moreover, the growth in the assay with MOLT-4 leukemia is 8.57% (active); with SR leukemia, 2.93% (active).

These data come from PubChem BioAssay (NCI).
